Six compounds from PubChem BioAssay (NCATS) can be followed below.

Each structure is given as a SMILES string. Results filed as inconclusive are left out. Unmarked numbers belong to inactive results. The source made the active and inactive calls. The call rests on the fitted dose curve; in most records, active means well fitted cell-killing curve with a large enough effect; inconclusive means small, poorly fitted or top-dose-only effect, or effect the other way; inactive means no such curve, though single readings can be large or run the other way. Numbered stars: 1 amine (or outer) side, 2 acyl side, 3 side chain; on linkers, the order of the positions; unused ones are H or OH. Bridge positions count the residues as written; N and C are the ends. Square brackets hold non-standard residues; d marks the D form. Peptide text beside a SMILES is read from it. I, II: the chains in the order shown. Actinocin(9to1) = Cc1c2oc3c(C)ccc(C(=O)[*:1])c3nc-2c(C(=O)[*:2])c(N)c1=O; NMeV = CN[C@H](C(=O)O)C(C)C; Sar = CNCC(=O)O
Potency means the concentration at half of the fitted maximal effect.

The experiment can be described thus: qHTS of pediatric cancer cell lines to identify multiple opportunities for drug repurposing: Confirmatory screen for SJ-GBM2 cells (AID 1347116). Further: nearly all actives have a fitted effect of over 60% in size.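 On activity change, negative = cytotoxic: plate controls were DMSO for no effect and bortezomib for full effect.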 The settings on record: SJ-GBM2 glioblastoma cells, viability; series mostly up to 45.9 µM; activity change, negative = cytotoxic: at the top concentration. Summed up:
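Viability measured as metabolically active cells via CellTiter-Glo luminescence following 48 hours of compound exposure, 11-point dilutions in confirmatory testing. 500-1,000 cells/well plated 5 hours before dosing; controls were DMSO and 2.3 µM bortezomib.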
`CN(C)C(=S)SC(=S)N(C)C`: the “activity change, negative = cytotoxic” value was -16.8%. Regarding `CCCCC(CC)CN=C(N)NC(N)=NCCCCCCN=C(N)NC(N)=NCC(CC)CCCC` (stereo unspecified), the Potency is 1170 nM (active).

On to `CCC(C(=O)OCCN(CC)CC)c1ccccc1` (stereo unspecified), for which the “activity change, negative = cytotoxic” value is 6.03%. Turning to `CC(=O)Oc1ccc2c(c1)CC[C@@H]1[C@@H]2CC[C@]2(C)[C@@H](O)CC[C@@H]12`, the compound was classed as inactive.

As to `Cc1c2oc3c(C)ccc(C(=O)N[C@@H]4C(=O)N[C@H](C(C)C)C(=O)N5CCC[C@H]5C(=O)N(C)CC(=O)N(C)[C@@H](C(C)C)C(=O)O[C@@H]4C)c3nc-2c(C(=O)N[C@@H]2C(=O)N[C@H](C(C)C)C(=O)N3CCC[C@H]3C(=O)N(C)CC(=O)N(C)[C@@H](C(C)C)C(=O)O[C@@H]2C)c(N)c1=O` (I: T[dV]P[Sar][NMeV] / II: T[dV]P[Sar][NMeV]; ester I:1-I:C, II:1-II:C; linker I:N-II:N via Actinocin(9to1)), the Potency is 26.1 nM (active).

Take `CC(=O)Oc1ccc(C(c2ccc(OC(C)=O)cc2)c2ccccn2)cc1`: the “activity change, negative = cytotoxic” value was 6.54%.
